From PubChem BioAssay come the findings set out here.

One experiment relates to Lefty1. Nature of the experiment: Lefty1 protein binding to printed compounds – biochemical, small-molecule microarray, 635/667 nm fluorescence, primary screen (AID 1139). Conditions: fluorescence 635/667, higher = more signal.
Experiment [1] relates to wheat germ agglutinin (Triticum aestivum), Alexa647-labelled. Nature of the experiment: Alexa647-WGA lectin binding to printed small molecules – biochemical, small-molecule microarray, 635/667 nm fluorescence, artefact control for SMM control-protein annotation, profiling panel (AID 1140).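 Also: score merges 667 nm feature emission with signal to noise over triplicate slides.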 The following applies: WGA-A647 binding, 635 nm fluorescence, higher = more signal.
Experiment [2] addresses Luciferin 4-monooxygenase (Photinus pyralis) (UniProt P08659). Nature of the experiment: inhibition of purified Photinus pyralis luciferase – biochemical, luminescence, purified enzyme, 2006 set, primary screen (AID 1141).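 Also: cell-free assay with purified firefly luciferase at 100 ng per well in PBS; test concentration not given here.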 Conditions: purified firefly luciferase, SteadyGlo luminescence, 30 min; higher = more signal, called active from +8 up or from −8 down.
The test system of experiment [3] is Wnt5a (protein binding on small-molecule microarray). Nature of the experiment: small molecules binding Wnt5a protein – biophysical, small-molecule microarray, 635/667 nm fluorescence, primary screen (AID 1142).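 Also: fluorescence read at 667 nm with signal to noise per printed feature.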 Conditions: 635 nm fluorescence, higher = more signal.
Experiment [4] is described as follows: ATP-based viability of Huh7 replicon cells – cell-based, CellTiter-Glo luminescence, basal, 48 h, cytotoxicity control for HCV replication inhibitor project, primary screen (AID 1143).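 Also: Huh7 hepatoma cells carrying a hepatitis C replication reporter with no stimulus; test concentration not given here.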 Conditions: higher = more signal, called active from +8 up or from −8 down. For orientation: Replicon systems follow genome replication, usually without infectious particles.
The nature of experiment [5]: basal CRE-LacZ reporter activity in PC12 – cell-based, unstimulated, primary screen (AID 1145). Conditions: no forskolin, luminescence, 4.5 h, higher = more signal, called active from +8 up or from −8 down.
Experiment [6] is described as follows: forskolin-driven CRE-LacZ activity in PC12 – cell-based, CRE-LacZ reporter, forskolin-stimulated, primary screen (AID 1146).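 Also: PC12 cells with 6xCRE LacZ reporter stimulated by forskolin 10 µM; beta-galactosidase reporter signal reflecting CREB driven transcription.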 Conditions: luminescence, 4.5 h, higher = more signal, called active from +8 up or from −8 down.
For experiment [7], the target named is Streptavidin (Streptomyces avidinii) (UniProt P22629). Nature of the experiment: compounds binding control protein streptavidin – biophysical, small-molecule microarray, 635/667 nm fluorescence, artefact control for SMM compound annotation, primary screen (AID 1147).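 Also: signal reflects streptavidin binding to arrayed compounds as a control protein.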 The following applies: higher = more signal.
Sequence of Streptavidin (Streptomyces avidinii) (P22629 whole entry, looked up): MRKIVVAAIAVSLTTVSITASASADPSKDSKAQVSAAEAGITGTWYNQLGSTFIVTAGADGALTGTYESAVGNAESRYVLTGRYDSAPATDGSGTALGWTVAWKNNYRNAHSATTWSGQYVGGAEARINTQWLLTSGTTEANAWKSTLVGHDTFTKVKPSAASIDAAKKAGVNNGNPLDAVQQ
The nature of experiment [8]: probe aInhba binding on compound microarray – biochemical, small-molecule microarray, 635/667 nm fluorescence, primary screen (AID 1148).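 Also: score merges 667nm spot fluorescence with signal-to-noise for antibody binding to printed compounds.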 Conditions: higher = more signal.
The target of experiment [9] is Torsin-1A (Homo sapiens) (UniProt O14656). Nature of the experiment: TOR1A wild-type binding on microarray – cell lysate, small-molecule microarray, lysate, 635/667 nm, primary screen (AID 1149). Conditions: COS7 hTOR1A-WT lysate, 635 nm fluorescence, higher = more signal.
Sequence of Torsin-1A (Homo sapiens) (O14656 whole entry, looked up): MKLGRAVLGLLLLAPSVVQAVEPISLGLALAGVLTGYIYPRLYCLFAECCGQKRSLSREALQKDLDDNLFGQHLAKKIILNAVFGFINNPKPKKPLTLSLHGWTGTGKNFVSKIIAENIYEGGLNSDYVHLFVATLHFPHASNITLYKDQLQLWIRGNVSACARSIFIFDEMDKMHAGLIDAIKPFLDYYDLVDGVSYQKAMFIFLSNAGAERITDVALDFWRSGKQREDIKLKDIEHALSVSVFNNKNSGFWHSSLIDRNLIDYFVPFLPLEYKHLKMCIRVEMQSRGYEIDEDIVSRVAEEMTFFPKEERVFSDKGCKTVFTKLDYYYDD
Experiment [10] has the same target. Kind of experiment: torsin A mutant lysate binding on microarrays – cell lysate, small-molecule microarray, COS7 lysate, 635/667 nm fluorescence, primary screen (AID 1150).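 Also: score pools 667 nm emission and signal to noise measuring lysate protein binding.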 Conditions: COS7 hTOR1A mutant lysate, 635 nm fluorescence, higher = more signal.
Experiment [11] relates to Sonic hedgehog protein (Shh). Nature of the experiment: Sonic hedgehog microarray binding compounds – biochemical, small-molecule microarray, 635/667 nm fluorescence, primary screen (AID 1151).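 Also: Shh protein binding to compounds spotted on small-molecule microarray slides; score combines spot fluorescence intensity with signal-to-noise across triplicate slides.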 Conditions: 635 nm fluorescence, higher = more signal.
Experiment [12] can be described thus: optical density shifts of acrAB sulA E. coli – strain DRC41, OD650, 48 h, E. coli filamentation inducer project, primary screen (AID 1152).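 Also: E. coli MC1000 strain DRC41 lacking acrAB efflux pump and sulA.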 The following applies: higher = more signal, called active from +8 up or from −8 down.
A short description of experiment [13]: probe aLefty1 binding on compound microarray – biochemical, small-molecule microarray, 635/667 nm fluorescence, primary screen (AID 1153).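 Also: score merges spot fluorescence with signal-to-noise ratio from the scanned slide images.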 Conditions: higher = more signal.
Experiment [14] is described as follows: plasmodial surface anion channel blockers, osmotic lysis – cell-based, P. falciparum Indochina, OD700, 1 h, primary screen (AID 1154). The following applies: P. falciparum Indochina infected RBC osmotic lysis, higher = more signal, called active from +8 up or from −8 down.
The nature of experiment [15]: plasmodial surface anion channel blockers, osmotic lysis – cell-based, P. falciparum Indochina, OD700, 2 h, primary screen (AID 1155).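 Also: lysis reports solute entry through the parasite surface anion channel PSAC.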 The following applies: P. falciparum Indochina infected erythrocytes, higher = more signal, called active from +8 up or from −8 down.
Experiment [16] in a line: changes in parasitized red cell lysis, either direction – P. falciparum Indochina, OD700, 3 h, PSAC antagonist project, primary screen (AID 1156). The following applies: P. falciparum-infected erythrocytes, osmotic lysis, higher = more signal, called active from +8 up or from −8 down.
The nature of experiment [17]: plasmodial surface anion channel blockers, osmotic lysis – cell-based, P. falciparum Indochina, OD700, 18 h, primary screen (AID 1157). Conditions: P. falciparum Indochina infected erythrocytes, osmotic lysis OD700, 18 h; higher = more signal, called active from +8 up or from −8 down.
Experiment [18] is described as follows: S6 kinase pathway phospho-S6 level changes – cell-based, A549, cytoblot, luminescence, serum-stimulated, primary screen (AID 1158).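 Also: serum-stimulated A549 lung adenocarcinoma cells; signal is phosphorylated S6 detected by cytoblot immunostaining with HRP secondary.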 The following applies: 5 h, higher = more signal.
For experiment [19], the target named is NADPH oxidase 2 (Homo sapiens) (UniProt P04839). Nature of the experiment: compounds shifting NOX2 Amplex Red fluorescence – cell-based, HEK293-NOX2, PMA-stimulated, NOX inhibitor project, primary screen (AID 1159). Also: test concentration not given here. The following applies: 45 min, higher = more signal, called active from +8 up or from −8 down.
Sequence of NADPH oxidase 2 (Homo sapiens) (P04839 whole entry, looked up): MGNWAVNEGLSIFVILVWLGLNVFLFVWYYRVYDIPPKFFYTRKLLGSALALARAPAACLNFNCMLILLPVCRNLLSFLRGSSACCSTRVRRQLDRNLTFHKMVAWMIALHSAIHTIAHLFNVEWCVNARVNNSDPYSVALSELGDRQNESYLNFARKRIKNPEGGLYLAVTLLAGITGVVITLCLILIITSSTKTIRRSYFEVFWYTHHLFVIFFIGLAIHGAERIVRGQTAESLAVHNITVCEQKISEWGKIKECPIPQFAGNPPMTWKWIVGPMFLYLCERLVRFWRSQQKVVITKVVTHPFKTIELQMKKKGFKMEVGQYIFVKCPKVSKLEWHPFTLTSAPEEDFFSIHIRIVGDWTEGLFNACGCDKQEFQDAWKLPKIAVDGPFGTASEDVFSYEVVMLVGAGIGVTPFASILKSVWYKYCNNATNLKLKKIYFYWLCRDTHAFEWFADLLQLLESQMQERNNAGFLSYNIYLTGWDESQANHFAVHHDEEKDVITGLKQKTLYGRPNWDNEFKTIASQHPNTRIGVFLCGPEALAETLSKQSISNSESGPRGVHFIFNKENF

The source made the active and inactive calls.

Sequence of Luciferin 4-monooxygenase (Photinus pyralis) (P08659 whole entry, looked up): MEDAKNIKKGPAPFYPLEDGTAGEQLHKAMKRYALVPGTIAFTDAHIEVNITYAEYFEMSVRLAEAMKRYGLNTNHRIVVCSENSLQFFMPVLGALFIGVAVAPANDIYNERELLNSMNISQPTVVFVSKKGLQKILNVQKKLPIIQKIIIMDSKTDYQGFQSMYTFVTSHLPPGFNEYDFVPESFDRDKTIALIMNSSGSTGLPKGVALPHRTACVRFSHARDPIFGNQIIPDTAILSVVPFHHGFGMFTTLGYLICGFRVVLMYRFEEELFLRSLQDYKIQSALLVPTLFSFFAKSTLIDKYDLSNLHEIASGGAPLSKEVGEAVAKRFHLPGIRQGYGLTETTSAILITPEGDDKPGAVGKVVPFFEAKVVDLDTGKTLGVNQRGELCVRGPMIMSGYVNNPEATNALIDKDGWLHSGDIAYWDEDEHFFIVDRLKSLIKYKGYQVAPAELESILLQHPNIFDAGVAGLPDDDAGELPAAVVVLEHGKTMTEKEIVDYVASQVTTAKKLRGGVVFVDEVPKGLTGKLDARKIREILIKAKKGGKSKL

Consider `C/C=C/[C@@H](CCn1cc(CCO[Si](C(C)C)(C(C)C)C(C)C)nn1)[Si](C)(C)c1ccc(OC)cc1`, for which the composite z-score was -1.16 in the experiment with Lefty1; -2.08 in [1]; -0.569 in experiment [3]; -1.27 in experiment [7]; -0.39 in experiment [8]; -0.72 with Torsin-1A (Homo sapiens) [9]. In addition, the composite z-score in the experiment with Torsin-1A (Homo sapiens) [10] is 0.741; in [11], -0.526; in [13] it was -0.315. Also, the z-score in [2] is -2.45 (inactive); in experiment [4], -3.19 (inactive); in [5] it was 3.29 (inactive); in [6], -1.01 (inactive); in experiment [12], 0.415 (inactive); in experiment [14], 0.305 (inactive). The z-score is 0.0452 (inactive) in experiment [15]; -0.606 (inactive) in experiment [16]; -1.92 (inactive) in experiment [17]; 2.96 in experiment [18]; -0.937 (inactive) in [19].

`C=C(C(=O)CC[C@H](OC(C)=O)c1ccc(CO)o1)C(C)C`: the composite z-score in the experiment with Lefty1 is 0.299; in experiment [1], -0.432; in experiment [3], 0.0615; in experiment [7] it was -0.469; in experiment [8] it was 0.353; in the experiment with Torsin-1A (Homo sapiens) [9], 0.154. The composite z-score with Torsin-1A (Homo sapiens) [10] was -0.248; in experiment [11], 0.937; in experiment [13] it was -0.215. Besides, the z-score in experiment [2] is -2.12 (inactive); in experiment [4], -4.37 (inactive); in [5] it was 1.09 (inactive); in experiment [6] it was -0.949 (inactive); in experiment [12], 1.27 (inactive); in [14], 1.55 (inactive). Also, the z-score in experiment [15] is -0.558 (inactive); in experiment [16], 0.68 (inactive); in [17] it was -1.83 (inactive); in experiment [18], 2.5; in experiment [19], -0.0262 (inactive).

For the compound `[N-]=[N+]=NCc1ccccc1C[C@]1(C(=O)NCc2ccccc2)N=C(c2ccc(OCCCO)cc2)O[C@H]1c1ccccc1`, the composite z-score is -1.17 in the experiment with Lefty1; 1.24 in experiment [1]; 0.46 in [3]; 0.532 in experiment [7]; 0.216 in experiment [8]; -0.265 with Torsin-1A (Homo sapiens) [9]. Besides, the composite z-score with Torsin-1A (Homo sapiens) [10] is 0.765; in experiment [11] it was -0.948; in [13], 0.832. The z-score in experiment [2] was -1.19 (inactive); in experiment [4] it was -4.02 (inactive); in [5] it was 1.11 (inactive); in [6], -1.14 (inactive); in [12], 1.78 (inactive); in [14], 10.9 (active). Also, the z-score was 1.53 (inactive) in [15]; 3.76 (inactive) in [16]; -0.605 (inactive) in experiment [17]; 1.09 in experiment [18]; -0.425 (inactive) in experiment [19].

For `COC(=O)[C@@]1(CCC(=O)OC(C)(C)C)COC(c2ccc(OCCCO)cc2)=N1`, the composite z-score in the experiment with Lefty1 is -2.55; in experiment [1] it was -1.57; in experiment [3], -0.328; in [7] it was -1.44; in experiment [8], -0.109; with Torsin-1A (Homo sapiens) [9], -1.3. Moreover, the composite z-score with Torsin-1A (Homo sapiens) [10] was -0.742; in experiment [11], -1.03; in [13], 0.0721. Further, the z-score was -1.4 (inactive) in experiment [2]; -0.243 (inactive) in experiment [4]; 0.694 (inactive) in experiment [5]; -1.14 (inactive) in experiment [6]; 1.06 (inactive) in experiment [12]; 21 (active) in experiment [14]. Besides, the z-score is 3.26 (inactive) in experiment [15]; 0.0081 (inactive) in experiment [16]; 0.613 (inactive) in experiment [17]; 0.21 in [18]; -0.0972 (inactive) in experiment [19].

As for `CCCCCCC#C[Si](O[C@H](c1ccccc1)c1cn(Cc2ccccc2)nn1)(C(C)C)C(C)C`, the composite z-score with Lefty1 was 0.806; in [1] it was -0.349; in experiment [3], -0.0163; in experiment [7] it was 0.239; in [8], -0.128; with Torsin-1A (Homo sapiens) [9], 0.122. Also, the composite z-score in the experiment with Torsin-1A (Homo sapiens) [10] was 0.345; in experiment [11], 0.609; in experiment [13], -0.101. Further, the z-score was -1.15 (inactive) in experiment [2]; -1.53 (inactive) in [4]; -1.23 (inactive) in [5]; -1.35 (inactive) in [6]; 3.05 (inactive) in experiment [12]; 1.66 (inactive) in [14]. The z-score is -0.226 (inactive) in [15]; -0.0275 (inactive) in experiment [16]; -0.327 (inactive) in [17]; 0.35 in [18]; -0.941 (inactive) in experiment [19].

As for `COc1c(C)cc(-c2cc3c(c(CCc4ccccc4)n2)[Si](C(C)C)(C(C)C)OC3)cc1C`, the composite z-score in the experiment on Lefty1 was 0.251; in [1], -0.442; in experiment [3] it was -0.0652; in experiment [7] it was -0.0683; in experiment [8], 0.0659; with Torsin-1A (Homo sapiens) [9], 0.367. The composite z-score in the experiment with Torsin-1A (Homo sapiens) [10] was 0.362; in [11] it was 0.981; in experiment [13] it was 0.112. For the same compound, the z-score in experiment [2] was -0.374 (inactive); in experiment [4], 0.236 (inactive); in [5] it was 0.12 (inactive); in experiment [6], -0.867 (inactive); in experiment [12] it was 2.56 (inactive); in [14], 1.18 (inactive). The z-score in experiment [15] is -0.803 (inactive); in [16], -0.428 (inactive); in experiment [17] it was -1.57 (inactive); in [18], 0.663; in [19], 0.726 (inactive).

On to `CC(C)(C)OC(=O)CC[C@]1(C(=O)NCc2ccccc2)N=C(c2ccc(OCCCO)cc2)O[C@H]1c1ccccc1N=[N+]=[N-]`, for which the composite z-score stood at 0.459 in the experiment on Lefty1; 1.42 in [1]; 1.11 in experiment [3]; 1.71 in [7]; 0.317 in experiment [8]; 0.466 with Torsin-1A (Homo sapiens) [9]. Also, the figures for the composite z-score (with Torsin-1A (Homo sapiens) [10]; in [11]; in experiment [13]) were 0.78, 0.425 and 0.598, respectively. In addition, the z-score is -9.8 (active) in experiment [2]; -3.04 (inactive) in [4]; 1.13 (inactive) in experiment [5]; -1.4 (inactive) in experiment [6]; 1.78 (inactive) in [12]; 30.9 (active) in [14]. The z-score is 27.9 (active) in experiment [15]; 2.08 (inactive) in experiment [16]; 6.66 (inactive) in experiment [17]; 1.55 in experiment [18]; -2.28 (inactive) in experiment [19].

Regarding `CC(C)(C)OC(=O)CC[C@@]1(C(=O)NCc2ccccc2)N=C(c2ccc(OCCCO)cc2)O[C@@H]1c1ccccc1CN=[N+]=[N-]`, the composite z-score with Lefty1 amounted to 0.148; in [1], 1.27; in experiment [3], 1.14; in experiment [7] it was 1.17; in experiment [8], 0.156; with Torsin-1A (Homo sapiens) [9], 0.807. Further, the values for the composite z-score (in the experiment with Torsin-1A (Homo sapiens) [10]; in experiment [11]; in experiment [13]) were 0.312, 0.285 and -0.14, respectively. Further, the z-score is -1.24 (inactive) in [2]; -5.23 (inactive) in experiment [4]; 1.46 (inactive) in experiment [5]; -1.42 (inactive) in [6]; 2.4 (inactive) in experiment [12]; 26.3 (active) in experiment [14]. Further, the z-score in experiment [15] is 16.7 (active); in experiment [16], -0.187 (inactive); in experiment [17], 0.712 (inactive); in [18], 2.07; in [19], -0.046 (inactive).
